Only some compounds are listed: those with a hit (about 3.9% of all), similar ones and a draw of the others.
PHOSPHO1 block = PubChem AID 1565 | Phosphoethanolamine/phosphocholine phosphatase (Homo sapiens), Q8TCT1 | recombinant PHOSPHO1, absorbance phosphatase assay | inhibition, % at 13.3 µM | 290,000 tested, 1.1% active; in the data active means inhibition above about 60%
Target sequence (Q8TCT1 whole entry, looked up): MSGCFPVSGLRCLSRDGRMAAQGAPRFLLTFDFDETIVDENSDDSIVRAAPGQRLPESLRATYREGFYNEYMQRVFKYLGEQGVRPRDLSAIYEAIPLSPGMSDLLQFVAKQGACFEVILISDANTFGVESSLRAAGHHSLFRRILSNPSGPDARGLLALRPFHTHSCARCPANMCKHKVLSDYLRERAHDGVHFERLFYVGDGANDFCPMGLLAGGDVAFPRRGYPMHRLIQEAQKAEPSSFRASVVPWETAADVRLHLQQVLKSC
Platelet DG rel = inhibitors of platelet dense granule secretion, primary screen, cell-based, MLPCN, human platelets; human platelet-rich plasma, SFLLRN dense granule ATP release, luminescence; inhibition, %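 (compounds screened at 7.5 µM in platelet-rich plasma)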; 300,000 tested, 0.22% active;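 active means mean replicate score, as percent of positive control, at or above 50; inconclusive means mean below 50 but at least one replicate at or above 50; inactive means mean and every replicate below 50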
SKKanGAS inh = S. pyogenes SKKanGAS growth inhibitors in kanamycin, primary screen, streptokinase expression inhibitor project, SKKanGAS strain, BacTiter-Glo luminescence; AID 1662, 2009; 300,000 tested, 1.3% active; 6 h; inhibition, % at 7.5 µM;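 active means mean replicate score, as percent of positive control median, at least 50; inconclusive means mean below 50 but one replicate at or above 50; inactive means mean and every replicate below 50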;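 further: strain carries kanamycin resistance gene driven by streptokinase promoter and grows in 40 µg/ml kanamycin; loss of luminescence reflects streptokinase promoter inhibition or plain growth inhibition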
Rtt109 Vps75 = inhibitors of C. albicans Rtt109/Vps75 HAT, primary screen, biochemical, ThioGlo CoA-SH fluorescence, plate reader; purified Rtt109/Vps75, 4 h; AID 540336, 2011; inhibition, % at 34.9 µM; Histone acetyltransferase RTT109 (Candida albicans (strain SC5314 / ATCC MYA-2876)), …; 330,000 tested, 0.16% active;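 active means inhibition of at least 50% in every replicate; inconclusive means best replicate reaches 50% inhibition but some replicates fall short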
WT yeast gro inh = growth inhibition of WT strain, primary screen, mitochondrial fusion inhibitor project, WT and mutant strains, chemical genetic; mitochondrial fusion phenotypic screen; inhibition, % at 10 µM; 190,000 tested, 2.1% active; AID 1362, 2008; in the data active means inhibition above about 58%; tested in S. cerevisiae
TPT1 inhibitor = Candida albicans TPT1 enzyme inhibitors, primary screen, biochemical, fluorescence polarization. tRNA 2'-phosphotransferase TPT1 (Candida albicans SC5314). recombinant caTPT1, FP RNA substrate dephosphorylation. inhibition, % at 5 µM. 300,000 tested, 0.81% active;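 active means inhibition above the mean of all tested compounds plus 3 SD, set per screening campaign, cut at about 24% in these data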
A number is an active result; i = inactive; ? = inconclusive; nt = no result given.

SMILES | PHOSPHO1 block | Platelet DG rel | SKKanGAS inh | Rtt109 Vps75 | WT yeast gro inh | TPT1 inhibitor
CCN(CC)CCn1c(=S)[nH]c2cc(C(=O)N3CC(C)CC(C)C3)ccc2c1=O (centres undefined) | i | i | i | i | nt | i
CCOC(=O)c1cc(C#N)c(SC)nc1C | i | nt | i | i | nt | i
Cc1cc2oc(=O)cc(Cn3ccnc3)c2cc1Cl | nt | i | i | nt | nt | i
C=CCn1c(-c2cccc([N+](=O)[O-])c2)n[nH]c1=S | i | i | i | i | i | i
Cc1ccc(C(=O)C2=C(O)C(=O)N(c3ncccn3)C2c2ccccc2F)o1 (centres undefined) | i | i | i | i | nt | i
Cc1nc(-c2ccccn2)nc(SCC(=O)c2ccccc2)c1Cl | i | i | 92.9 | i | nt | i
Cc1ccc(C(C(=O)NC2CCCC2)N(C(=O)Cc2cccs2)c2ccc(C)c(C)c2)o1 (centres undefined) | i | nt | nt | i | 63 | i
O=C(CCNC(=O)c1ccccc1Cl)Nc1cccc(S(=O)(=O)N2CCOCC2)c1 | nt | nt | nt | i | nt | nt
CCOC(=O)C1(Cc2cccc(Cl)c2)CCCN(C(=O)c2ccco2)C1 (centres undefined) | i | i | i | i | nt | i
c1ccc(CSc2nc3ncncc3[nH]2)cc1 | i | i | i | i | nt | i
c1ccc2sc(SN3CCOCC3)nc2c1 | 66 | i | i | i | i | i
CCOC(=O)N1CCN(CC(=O)N2CCC(C(N)=O)CC2)CC1 | i | 58.8 | i | i | i | i
COc1ccc(C(=O)Nc2ccccc2C(=O)N/N=C/c2ccncc2)cc1OC | i | 64 | i | i | nt | i
Cc1ccc(S(=O)(=O)CNC(=S)c2cccc(C)c2)cc1 | 90.4 | i | i | i | i | i
CCOC(=O)C1(Cc2cccc(Cl)c2)CCCN(C(=O)c2ccoc2C)C1 (centres undefined) | 61 | i | i | i | nt | nt
COc1ccc(OCCSc2nnc3sc4ccccc4n23)cc1 | 77 | i | i | nt | i | i
CNS(=O)(=O)c1cnccc1N1CCN(c2cccc(Cl)c2)CC1 | i | i | i | i | i | i
Cc1cc2ccccn2c1C(=O)c1ccncc1 | i | i | i | nt | i | i
Cc1nn(-c2ccccc2)c(C)c1/C=N/NC(=O)c1cc(-c2ccc(Cl)s2)[nH]n1 | i | i | 59.1 | i | i | i
O=C1OC(NC(=O)c2ccccc2)C(n2cc(CO)nn2)=C1Cl (centres undefined) | i | i | i | 193.2 | i | i
O=C(c1ccco1)[C@@H]1[C@@H]2C(=O)N(c3ccccc3)C(=O)[C@@H]2C2c3ccccc3C=CN21 (some centres undefined) | 84.3 | i | i | i | nt | i
O=P(CCCCCCCCCP(=O)(c1ccccc1)c1ccccc1)(c1ccccc1)c1ccccc1 | i | i | i | i | i | i
O=C(Nc1ncn[nH]1)c1ccc(Cl)c(Cl)c1 | nt | nt | nt | i | nt | nt
CCCCNC(=O)Nc1ccc(Br)cn1 | i | 53 | i | i | i | i
Cc1ccc(C)c(N(C(=O)Cc2cccs2)C(C(=O)NC2CCCC2)c2ccc(C)o2)c1 (centres undefined) | i | i | i | i | i | i
SMILES | PHOSPHO1 block | Platelet DG rel | SKKanGAS inh | Rtt109 Vps75 | WT yeast gro inh | TPT1 inhibitor
O=C(C1CCCO1)N1CCN(C(=S)Nc2ccc(Cl)cc2Cl)CC1 (centres undefined) | i | i | i | 52.7 | i | i
COc1ccc(-c2cc(C(=O)Nc3c(C)n(C)n(-c4ccccc4)c3=O)c3ccccc3n2)c(OC)c1 | i | i | i | i | nt | i
Cc1ccccc1/C(N)=N/OC(=O)N1c2ccccc2Sc2ccccc21 | i | i | i | i | 83 | i
COC(=O)[C@]1(Cc2ccccc2)N[C@H](CN(C)C(=O)Nc2ccc(C)cc2)[C@@H]2C(=O)N(C)C(=O)[C@@H]21 | nt | nt | nt | i | nt | nt
CC(C)[C@H](NC(=O)N1c2ccccc2NC(=O)[C@@H]1C(C)C)C(=O)N[C@H](Cc1ccccc1)C(=O)O | 65 | i | i | i | nt | i
Cc1ccc(OCC(=O)NCCc2nc3ccccc3[nH]2)c(C)c1 | 61 | i | i | i | i | i
COc1cccc(C2CC(=O)N3CN(c4cccc(Cl)c4C)CSC3=C2C#N)c1OC (centres undefined) | 88 | i | i | i | i | i
Fc1ccc(C2c3cccn3CCN2C(=S)Nc2cccc(F)c2)cc1 (centres undefined) | i | i | i | i | 80 | i
COC1=C/C(=C/c2c(N)n3nc(-c4ccc(C)cc4)sc3nc2=O)C=CC1=O | i | nt | nt | i | i | nt
